# KAT2A inh – blocks human GCN5L2 histone acetyltransferase; GCN5L2 HAT assay, ThioGlo1 CoA-SH fluorescence; Potency, µM (highest dose often 58.9 µM), without a hit: at the highest dose activity change, negative = inhibition, usual class: inhibitors; 390,000 tested, 0.21% active; AID 504327; further: on the % scale 0 is the no-effect control and ±100 the full control effect
#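 Titration-based screen in which CoA formation is detected via maleimide probe ThioGlo1 (50uM) turning fluorescent on thiol reaction; substrates H3(1-25) 75uM and acetyl-CoA 70uM, GCN5L2 20nM, 20 min incubation at room temperature.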
# VDR inhibitor – inhibitors of human vitamin D receptor; P11473; VDR-SRC2-3 peptide fluorescence polarization, 2 h; Potency, µM, without a hit: max response, negative = inhibition, most hits filed as inhibitors; 400,000 tested, 0.93% active; further: on the % scale 0 is the no-effect control and ±100 the full control effect
#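 Compounds are added to VDR with labelled SRC2-3 coactivator peptide and held 2 h at room temperature. Inhibition of the VDR–peptide interaction is then read as a change in fluorescence polarization.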
# PLK1 PBD inh – blocks phosphopeptide binding to human PLK1 polo-box domain | P53350 | Plk1 PBD binding of FITC phosphopeptide, fluorescence polarization | Potency, µM, for inactives: max response, negative = inhibition, usual class: inhibitors | 360,000 tested, 2.8% active | AID 720504; further: series mostly up to about 57 µM; on the % scale 0 is the no-effect control and ±100 the full control effect; nearly all actives have a fitted effect of over 65% in size
# Mito fusion yeast – inhibitors of mitochondrial division or activators of mitochondrial fusion; S. cerevisiae fusion-defective mutant growth rescue, CellTiterGlo 48 h; Potency, µM (doses to about 46.1 µM), for the others: at the top dose growth rescue (activation), usual class: activators; 320,000 tested, 0.23% active; further: % of control where 0% means no effect; nearly all actives have a fitted effect of over 45% in size
#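 Luminescent cell viability in 1536-well qHTS format served as the measure of rescued growth in ts fusion-mutant S. cerevisiae cultured on non-fermentable YPEG for 48 hours at 37C.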
# PKM2 act – PKM2 (human) enzyme activation; AID 1631; 260,000 tested, 0.34% active; purified PKM2, Kinase-Glo ATP luminescence, activation; response scale: 0% is enzyme alone, no compound; P14618; Potency, µM (highest dose often 57.5 µM), inactives show top-dose activation, actives largely listed as activators; further: on the % scale 0 is the no-effect control and ±100 the full control effect; nearly all actives have a fitted effect of over 55% in size
#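 hPK-M2, >95% pure; 0.1 mM ADP / 0.5 mM PEP final; imidazole pH7.2 buffer w/ 7 mM MgCl2, 50 mM KCl; 1 h RT; Kinase-Glo lum. Intermediate enzyme activity for dual inhibitor/activator qHTS.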
# GLS inhibitor – glutaminase GLS (human) inhibition; O94925; Potency, µM (doses to about 45.5 µM), for inactives: at the highest dose activity change, negative = inhibition, usual class: inhibitors; AID 624170; 410,000 tested, 0.21% active; GLS enzymatic activity, qHTS titration; further: on the % scale 0 is the no-effect control and ±100 the full control effect
# Target sequence (O94925 whole entry, looked up): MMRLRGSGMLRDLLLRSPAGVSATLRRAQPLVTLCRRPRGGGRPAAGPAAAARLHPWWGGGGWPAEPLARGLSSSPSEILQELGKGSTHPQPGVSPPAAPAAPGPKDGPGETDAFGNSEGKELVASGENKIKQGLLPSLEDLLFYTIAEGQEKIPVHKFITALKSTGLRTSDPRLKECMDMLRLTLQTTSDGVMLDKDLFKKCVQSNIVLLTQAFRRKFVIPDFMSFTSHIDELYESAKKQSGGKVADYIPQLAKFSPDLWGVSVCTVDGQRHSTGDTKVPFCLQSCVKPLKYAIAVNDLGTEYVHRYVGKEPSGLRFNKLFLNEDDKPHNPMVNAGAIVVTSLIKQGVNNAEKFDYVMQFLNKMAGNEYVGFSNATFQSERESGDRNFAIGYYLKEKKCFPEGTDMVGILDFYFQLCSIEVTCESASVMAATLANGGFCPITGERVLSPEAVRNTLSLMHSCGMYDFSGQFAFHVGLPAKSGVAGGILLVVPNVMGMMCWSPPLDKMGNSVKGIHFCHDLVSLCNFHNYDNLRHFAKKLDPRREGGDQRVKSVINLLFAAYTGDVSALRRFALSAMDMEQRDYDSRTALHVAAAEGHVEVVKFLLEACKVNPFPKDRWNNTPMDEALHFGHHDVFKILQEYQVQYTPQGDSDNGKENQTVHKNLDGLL
#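 Read-out is an Amplex red fluorescence increase coupled through glutamate oxidase and HRP, measured before and after 30 min room-temperature incubation. hKGA is in 45 mM KH2PO4 (pH 8.2) with 0.02% Tween-20; glutamine added as 1mM solution.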
# * = called active by the depositor; ? = inconclusive; · = not tested or not shown; [ ] = dose if it differs, or a comment. A selection: hits, their analogues and other compounds. The true share with any hit is near 3.4%. The call rests on the fitted dose curve; in most records, active means well fitted curve in the direction sought with a large enough effect; inconclusive means small, poorly fitted or top-dose-only effect, or another doubt; inactive means no such curve, though single readings can be large; an effect the other way counts as inactive or inconclusive. Potency means the concentration at half of the fitted maximal effect.
SMILES,KAT2A inh,VDR inhibitor,PLK1 PBD inh,Mito fusion yeast,PKM2 act,GLS inhibitor
CCOC(=O)c1c(C)oc2c1c(C(c1cccnc1)N1CCN(C)CC1)c(O)c1ccccc12 (stereo unspecified),-7%,·,·,1%,29%,·
O=C(N/N=C/c1ccc(N2CCOCC2)o1)c1cccc(F)c1,-11%,40µM*,-16%,-4%,26%,-4%
COc1ccc(C(=O)CCS(=O)(=O)c2ccc(C)cc2)cc1,?,?,11µM*,5%,2%,1%
CCOC(=O)c1c(-c2ccc(F)cc2)csc1NC(=O)CCN1C(=O)c2ccccc2C1=O,-5%,-9%,-3%,0%,-12%,2%
COc1ccc(NC(=O)CSc2nc(-c3ccco3)nc3cc(=O)[nH]n23)cc1Cl,-22%,-4%,19µM*,0%,·,-18%
CCCCn1c(N)c(N(CCOC)C(=O)c2cc(=O)[nH]c3ccccc23)c(=O)[nH]c1=O,-2%,13%,2%,0%,·,-6%
CCCCC#Cc1ccccc1CC(=O)Nc1ccccc1,-2%,-21%,5%,1%,4%,-9%
CCOC(=O)N1CCN(Cc2c(O)ccc3ccccc23)CC1,-7%,?,11µM*,0%,3%,-1%
COC1=CC(=NCl)C=CC1=NCl,·,·,13µM*,·,·,?
O=C(O)c1ccc(Cn2cc(/C=C\[N+](=O)[O-])c3ccccc32)o1,-19%,13µM*,27µM*,3%,6%[11.5 µM],7%
Cn1ccc(=S)c2ccccc21,-16%,-15%,12µM*,-4%,7%,-25%
COc1ccc(NC(=O)Cn2nnc(C(=O)NCc3ccc4c(c3)OCO4)c2N)cc1,-11%,-18%,-18%,2%,0%,-3%
CCCCCCCCCCCCC/C=C/[C@@H](O)[C@H](COP(=O)([O-])OCC[N+](C)(C)C)NC(=O)CCCCCCCCCCCCCCCCC,·,-1%,·,·,·,·
COc1cccc(OC)c1C(=O)NCCSC1CCCCC1,0%,?,27µM*,-8%,2%,45%
Cc1ccc(C(=O)CC(=O)c2ccccc2)cc1,-8%,-23%,-7%,-5%,-1%,4%
Cc1ccc(C)c(NC(=S)c2nc3ccccc3s2)c1,2%,9%,8.4µM*,-10%,-8%,-2%
CCCCN(C)CC(O)Cn1cc(/C=C/C(=O)c2ccc(OC)c(OC)c2)c2ccccc21 (stereo unspecified),-14%,15%,·,·,·,2%
Cc1cccc(NC(=O)c2sc3nc(N4CCOCC4)c4c(c3c2N)CC(C)(C)OC4)c1,-1%,4%,·,·,·,-10%
COc1ccc(-c2cnc(N)n2CC2CCCO2)cc1 (stereo unspecified),-18%,7%,27µM*,-8%,-7%,1%
COc1ccc(C(C)=O)cc1Cn1cnc2c(cnn2C)c1=O,-1%,?,19µM*,-3%,-1%,48%
CN(C)CC1CCC/C(=C\c2ccc(OC(=O)/C=C/c3ccccc3)cc2)C1=O (stereo unspecified),·,79µM*,?,·,·,-5%
c1ccc2[nH]c(CN3CCOCC3)nc2c1,-8%,15%,-12%,1%,-5%,-13%
CCCn1c(N)c(C(=O)CSc2nc(C)cs2)c(=O)n(C)c1=O,3%,23%,-6%,-1%,16µM*,8%
CCOC(=O)c1ccc(N/C=C/C(=O)C(C)(C)C)cc1,-8%,-23%,-9%,0%,-4%,2%
O=[N+]([O-])c1cc2ccccc2c(O)c1O,·,·,5.3µM*,·,·,?
SMILES,KAT2A inh,VDR inhibitor,PLK1 PBD inh,Mito fusion yeast,PKM2 act,GLS inhibitor
Cc1cc(C)c2c(c1)cc(C)c1nnc(SCC(=O)Nc3ccccc3N3CCOCC3)n12,39%,-18%,-2%,23%,1%,1%
Cc1ccc(NC(=O)C(Cc2ccccc2)NS(=O)(=O)c2ccc3c(c2)oc(=O)n3C)cc1F (stereo unspecified),-5%,-3%,·,·,·,0%
CC(C)c1nnc(SCC(=O)NCCC2=CCCCC2)n1N,4%,89µM*,11µM*,7%,15%,4%
Cc1noc(C)c1C(=O)N1CCCc2ccccc21,6%,13%,-5%,7%,-1%,5%
Cc1cccc(NC(=O)CCC(=O)OCC(=O)c2ccc(Oc3ccc([N+](=O)[O-])cc3)cc2)c1,-4%,?,11µM*,-5%,-1%,-3%
O=C(O)c1cc2c(ccc3ccccc32)oc1=O,-11%,·,·,5%,-1%,·
CCc1ccc([C@@H]2C[C@H]3[C@@H](CN2S(=O)(=O)c2ccc(C)cc2)C(=O)C[C@@H](c2ccccc2)N3S(=O)(=O)c2ccc(C)cc2)cc1,·,·,-12%,·,·,2%
O=C(O)CC1S/C(=N/N=C/c2ccc(-c3ccc(Cl)cc3[N+](=O)[O-])o2)NC1=O (stereo unspecified),-3%,?,17µM*,2%,1%,7%
COC(=O)CN1C(=O)CSc2ccc(S(=O)(=O)Nc3ccc(C)c(Cl)c3)cc21,-1%,-1%,·,·,·,-6%
CN(C)c1ccc2c(-c3ccccc3)c3ccc(=[N+](C)C)cc-3oc2c1,?,45µM*,·,·,·,·
c1ccc(Cn2c(SCc3cn4cccnc4n3)nnc2-c2ccco2)cc1,-6%,9%,-3%,0%,?,6%
Cc1cccc(NS(=O)(=O)c2c(C)nc3scc(C)n3c2=O)c1,-7%,-1%,-7%,1%,·,2%
CC1=C(C(=O)Nc2ccccc2F)C(c2cccs2)C2=C(CCCC2=O)N1 (stereo unspecified),-6%,?,24µM*,1%,4%,3%
CCCCCCCCCCCCCCCCCCNc1ccn(C2OC(COP(=O)(O)OCC3OC(n4cc(F)c(=O)[nH]c4=O)CC3O)C(O)C2O)c(=O)n1 (stereo unspecified),·,?,27µM*,·,·,-7%
Cc1sc(NC(=O)CCCC(=O)O)c(C(N)=O)c1-c1ccccc1,-9%,-10%,30µM*,3%,15%,3%
CC(COc1ccccc1)NN (stereo unspecified),·,·,·,·,·,4%
